A selection: hits, their analogues and other compounds. The true share with any hit is near 7.9%.
HCMV antiviral – inhibitors of human cytomegalovirus. HFF cells, HCMV-luciferase reporter, 72 h; active compounds read low. activity change, negative = inhibition, % at 57.5 µM. 410,000 compounds, 4.5% hits; in the data active = activity change below about -60%; inconclusive = no clear call, values can overlap the other calls; inactive = above about -39%
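After 16 h attachment at 37C, HFF cells received test compound and HCMV-luciferase (1 PFU/cell); reporter luminescence read 72 h later, data normalized against buffer-only and known inhibitor Salinomycin.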
HCV inh – blocks hepatitis C virus; Huh7.5.1 HCVcc-Cre infection, luciferase reporter, 44 h; Potency, µM (series often up to 41.8 µM), for the others: at the highest dose activity change, negative = inhibition, actives largely listed as inhibitors; 340,000 compounds, 3.4% hits; AID 651820; active = well fitted inhibition curve with a large enough effect; inconclusive = small, poorly fitted or top-dose-only effect, or another doubt; inactive = no such curve, though single readings can be large or run the other way; also: potency is read from the fitted curve at half-maximal effect
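Reporter virus HCVcc-Cre (~0.5 moi) infects cells exposed to compound; seeding density 1,000 cells/well with 4 h settling beforehand. Luminescence, 15 sec read, taken 44 h post-infection following a 15 min RT substrate incubation.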
FMDV antiviral – antivirals against foot and mouth disease virus | FMDV antiviral cell-based qHTS | Potency, µM (titrated, usually from 57.9 µM), for the others: top-dose activity change, negative = inhibition, usual class: inhibitors | 410,000 compounds, 1.2% hits | AID 1159524; calls by dose curve; tested in HEK293T cells; also: read-out not given here; potency is read from the fitted curve at half-maximal effect; nearly all actives have a fitted effect of over 45% in size
Marburg entry inh – Marburg virus entry inhibition; Marburg virus pseudotyped entry inhibition, cell reporter; Potency, µM (titrated, usually from 37.8 µM), without a hit: top-dose activity change, negative = inhibition, most hits filed as inhibitors; 300,000 compounds, 1.8% hits; calls by dose curve; tested in HEK293 cells; also: potency is read from the fitted curve at half-maximal effect
LASV entry inh – inhibitors of Lassa virus binding or cell entry. 300,000 compounds, 1.2% hits. Potency, µM (doses to about 37.9 µM), for the others: at the top dose activity change, negative = inhibition, hits mostly inhibitors. Lassa virus pseudotype entry inhibition, cell reporter; calls by dose curve; tested in HEK293 cells; also: potency is read from the fitted curve at half-maximal effect; nearly all actives have a fitted effect of over 50% in size
* hit, by the source's call; ? = inconclusive; . = no result shown; [ ] = dose if it differs, or a comment. % is scaled to controls: 0 for no effect and ±100 for the full control effect.

SMILES | HCMV antiviral | HCV inh | FMDV antiviral | Marburg entry inh | LASV entry inh
CCOC(=O)N(C)[C@H]1C[C@H]2c3cc(-c4ccccc4C)ccc3CCN2C[C@H]1[C@H](C)O | -89* | . | . | . | .
COC(=O)Cc1ccc(NC(=S)NCCSc2ccc(Cl)cc2)cc1 | -11 | -11% | 1% | ? | -17%[46.1 µM]
COc1ccc(N(C(=O)c2snc(C(N)=O)c2N)C(C(=O)NC2CCCCC2)c2ccc(C)o2)cc1 (configuration not stated) | -70* | ? | -15% | ? | ?
NS(=O)(=O)c1ccc(N2N=C(c3ccccc3)CC2c2ccccc2Cl)cc1 (configuration not stated) | ? | 32µM* | -25% | . | .
COc1cc(CC(NC(C)=O)C(=O)NC2CCN(c3c(Cc4ccccc4)c(C)nc4ncnn34)CC2)cc(OC)c1 (configuration not stated) | -9 | 11% | -15% | -19% | 1%
CC1CCCCN1C(=S)Nc1ccc2nc3n(c(=O)c2c1)CCCCC3 (configuration not stated) | -104* | ? | 23% | 2% | ?
CCn1cc(C(=O)NCc2cccnc2)c(=O)c2cc(F)c(N3CCN(C(=O)c4ccco4)CC3)cc21 | -37 | ? | ? | ? | ?
COc1ccc(CCNC(=O)[C@H](C)N2C(=O)N3CCc4c([nH]c5ccccc45)[C@@]3(C)C2=O)cc1OC | -29 | 1µM* | ? | . | .
CC1=NNC(=O)/C1=C\c1cn(-c2ccccc2)nc1-c1ccccc1 | -100* | 11µM* | 8.9µM* | 4µM* | ?
CN(C)c1ccc(N/C=C/C(=O)c2ccccc2)cc1 | 0 | -19% | 10µM* | ? | 6.5µM*
Cc1ccc2ccccc2c1CSc1nc(N)nc2c1ncn2CC(C)C | 15 | ? | 0% | ? | ?
Cc1cc(OCc2nc(N)nc(N)c2-c2ccc(Cl)c(Cl)c2)ccc1[N+](=O)[O-] | -100* | ? | 25µM* | ? | 1µM*
COc1ccc(OC)c(-c2ccnc(-n3ncc(C(=O)N(C)CCO)c3C3CC3)n2)c1 | . | . | 34% | . | .
CCC(C)NS(=O)(=O)c1ccc(S(=O)(=O)N2CCCC3(CCCCC3)C2)cc1 (configuration not stated) | -35 | 10µM* | ? | ? | ?
COc1ccc(N(Cc2cccs2)C(=O)COc2cccc(C)c2C)cc1 | ? | . | -23% | ? | ?
CC[C@]12c3[nH]c4ccc(OC)cc4c3CCN1C(=O)C(CC(=O)NC(C)(C)C)C[C@@H]2C(=O)N1CCN(C(=O)c2ccco2)CC1 (some centres not stated) | -11 | -2% | -12% | 1% | .
COc1cccc(Cl)c1NC(=O)N1CCN(c2cc(C)nc3ccccc23)CC1 | -80* | 10µM* | ? | ? | ?
COc1ccc(OC)c(NC(=O)Cc2nn(C)c(=O)c3ccccc23)c1 | ? | -29% | ? | ? | -4%
CCn1c(=O)c([N+](=O)[O-])c(N2CCSCC2)c2ccccc21 | ? | 14µM* | 18µM* | ? | -1%
Cc1ccc(C(=O)Nc2ccc([N+](=O)[O-])cn2)o1 | -35 | 1% | 26% | -15% | 9%
CCCNC(=O)c1cc(S(=O)(=O)N2CCc3ccccc32)cn1C | ? | 8.9µM* | ? | . | .
COC(=O)c1ccc(CN2C(=O)[C@]3(OCCC=C[C@@H]3C)c3ccccc32)cc1 | . | . | . | 13%[14.2 µM] | .
COC(=O)C1=C(c2cccc(OCc3ccccc3)c2)C[C@@H]2CC[C@H]1N2C(=O)NCc1ccccc1OC | -88* | ? | -7% | . | .
O=c1c2cc(NC(=S)NC3CCCCC3)ccc2nc2n1CCCCC2 | -80* | ? | -27% | -29%[46.1 µM] | 11%[46.1 µM]
O=C1COc2ccc(S(=O)(=O)CCC(=O)N3CCN(c4cccc(Cl)c4)CC3)cc2N1 | -35 | 19% | ? | . | .
SMILES | HCMV antiviral | HCV inh | FMDV antiviral | Marburg entry inh | LASV entry inh
O=C1Nc2ccccc2-c2nnnn2C1N1CCCCC1 (configuration not stated) | -8 | . | -11% | . | .
CCN(CC)S(=O)(=O)c1cc(NC(=O)c2cc(-c3ccccn3)nc3ccccc23)ccc1C | 15 | 14µM* | -29% | . | .
O=C(CCCOc1ccccc1)Nc1cccnc1 | -34 | 7% | 11% | -1% | 16%
COc1cccc(-n2cnc3sc(-c4ccccc4)cc3c2=O)c1 | 11 | -7% | 69% | . | .
O=C(O)c1ccc(-[n+]2c(-c3ccccc3)cc(-c3ccccc3)cc2-c2ccccc2)cc1 | 6 | -7% | 2% | . | .
COc1ccc(CCNc2nc3c(c(=O)n(C)c(=O)n3C)n2Cc2ccc(F)cc2)cc1OC | -90* | . | 16µM* | 6.3µM* | ?
COC(=O)[C@H](CC(C)C)NC(=O)Cn1cnc2c(NCc3ccccc3)ncnc21 | -27 | 1% | -27% | . | .
c1ccc(Oc2nc(-c3ccccn3)nc3ccccc23)cc1 | ? | 7.9µM* | -9% | ? | ?
Cc1ccc(S(=O)(=O)/C(=C/Cl)NC(=O)c2ccccc2)cc1 | -66* | ? | 14µM* | 7.1µM* | 7.3µM*
C[C@@H]1CN(Cc2ccc3c(c2)CN(Cc2cccc4cccnc24)CCO3)C[C@H](C)O1 | . | . | 2% | . | .
CCOC1=C2CN(S(=O)(=O)c3ccc(C)cc3)[C@H](c3ccc(CC)cc3)C[C@@H]2N(S(=O)(=O)c2ccc(C)cc2)[C@H](c2ccccc2)C1 | -73* | . | -24% | . | .
Cc1ccc2nc(-c3ccc(NC(=S)NC(=O)C(C)C)cc3)sc2c1 | 92 | -2% | . | 13% | 0%
CCn1cc(CN2CCC(C(=O)Nc3ccc(Oc4ccccc4)nc3)CC2)cn1 | -1 | ? | -22% | ? | 2%
CC(C)(C)S(=O)N1CCC[C@@H]1c1noc2cc3ccccc3cc12 (some centres not stated) | -8 | . | . | . | .
Cc1ccc(NC(=S)NCc2cccs2)cc1 | 40 | -4% | 42% | ? | 9%
Cc1ccc2nc(SCC(=O)N3CCC(Cc4ccccc4)CC3)nc(=O)n2c1 | ? | ? | ? | ? | -4%
Cc1ccc(SCC(=O)Nc2cccc(-c3nnc(-c4ccco4)o3)c2)cc1 | -99* | -28% | -5% | -23% | -7%
CC(C)c1c(O)ccc2c1CCC1[C@@](C)(C=O)CCC[C@@]21C (some centres not stated) | . | . | -23% | . | .
Cc1nc2c(sc(=S)n2Cc2ccco2)c(=O)n1CC(=O)Nc1ccc(F)cc1 | -11 | ? | ? | . | .
COc1cc2c(cc1OC)CN(C(=O)CSC1=NCCS1)CC2 | -69* | . | ? | . | .
Cc1ccc(NS(=O)(=O)c2ccc(-n3cccn3)cc2)cc1Cl | -33 | . | 34% | . | 11%[46.1 µM]
CCC(CO)Oc1cc(NCc2ccc(C(F)(F)F)cc2)c2ncn(C(C)C)c2c1 (configuration not stated) | -28 | 11µM* | -21% | . | .
COCCN1C(=O)CS/C1=C(/C#N)C(=O)NCc1ccco1 | -84* | 7% | 4% | -14%[46.1 µM] | -7%[46.1 µM]
Cc1ccc(NC(=O)CCCSc2ccccc2)cc1S(=O)(=O)N1CCOCC1 | -6 | ? | 28µM* | ? | ?
